From PubChem
LAP4-GFP MLPCN: modulators of TOR pathway LAP4-GFP in S. cerevisiae; S. cerevisiae LAP4-GFP multiplex, flow cytometry GFP, 3 h; median GFP as percent of DMSO wells; GFP response vs DMSO, % at 10 µM; hit rate 0.34% among 320,000;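 active = GFP response vs DMSO above a set limit, about the screen mean plus 3 SD, cut at about 150% in these data; inconclusive = under 70 cell events counted for the yeast strain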
MEP2 TOR yeast: yeast TOR pathway MEP2-GFP modulation | S. cerevisiae MEP2-GFP strain, flow cytometry GFP, 3 h; 100% = DMSO control level | GFP response vs DMSO, % at 10 µM | hit rate 0.51% among 330,000;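 active = GFP response versus DMSO above a set limit, roughly screen mean plus 3 SD, cut at about 180% in these data; inconclusive = fewer than 70 cells counted for a yeast strain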;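 also: median GFP fluorescence of the barcode-gated MEP2-GFP cells per well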
RPL19A TOR yeast: yeast TOR pathway RPL19A-GFP modulation | percent response vs DMSO, % at 10 µM | hit rate 0.3% among 330,000 | S. cerevisiae RPL19A-GFP strain, flow cytometry, 3 h; hits give low values;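 active = percent response vs DMSO below 50%; inconclusive = fewer than 70 events counted for the yeast strain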;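 also: median channel GFP fluorescence of the barcoded RPL19A-GFP strain; ratio of sample median GFP to plate DMSO average so 100% = DMSO; lower means less RPL19A-GFP as with rapamycin TOR inhibition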
Myeloid diff MLP: myeloid differentiation induction. ER-HoxA9 myeloid progenitors, lysozyme-GFP differentiation, flow cytometry. calls only at 10 µM. hit rate 1% among 360,000;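 active = normalized GFP-positive differentiation at or above the plate's own cutoff, the solvent-only control mean plus 3 SD; inconclusive = no clear call, values can overlap the other calls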;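 also: cells exposed to compound for four days before flow analysis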
AGP1 TOR yeast: yeast TOR pathway AGP1-GFP modulation. GFP response vs DMSO, % at 10 µM. AID 2066. S. cerevisiae AGP1-GFP multiplex flow cytometry, 3 h; GFP as percent of DMSO wells. hit rate 0.02% among 320,000;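 active = GFP response relative to DMSO above a set limit, near screen average plus 3 SD, cut at about 150% in these data; inconclusive = fewer than 70 cells counted for the yeast strain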;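 also: median GFP channel fluorescence of the gated AGP1 strain per well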
CIT2 TOR yeast: modulators of TOR pathway CIT2-GFP in S. cerevisiae; GFP response vs DMSO, % at 10 µM; S. cerevisiae CIT2-GFP strain, flow cytometry, 3 h; 100 means same as DMSO wells; hit rate 0.065% among 320,000; AID 2029;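 active = GFP response relative to DMSO above a set limit, near the screen mean plus 3 SD, cut at about 150% in these data; inconclusive = Fewer than 70 cells measured for a yeast strain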;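 also: ratio of well median GFP fluorescence to mean of DMSO wells on the plate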
The depositor's hits bear a star; i = inactive; ? = inconclusive; . = no result shown; + = active, no number; ! = a repeat was not active; [ ] = another dose, or the depositor's remark. Most compounds without a hit are left out; they make up all but 1.8% or so of the library.

SMILES	LAP4-GFP MLPCN	MEP2 TOR yeast	RPL19A TOR yeast	Myeloid diff MLP	AGP1 TOR yeast	CIT2 TOR yeast
Cc1ccc2c(c1)C1CN(C)CCC1N2C(=O)c1ccc(Cl)c(S(=O)(=O)N2CCOCC2)c1 (configuration not stated)	150*	170	90	i	111	112
CCOC(=O)C1CCN(C(=O)COc2ccc(Cl)cc2C)CC1	114	105	98	i	102	92
Cc1ccc(C(=O)NC2CCCCCCC2)cc1S(=O)(=O)N1CCOCC1	.	.	.	i	.	.
Cc1c(N=C/C=C2/N(C)c3ccccc3C2(C)C)c(=O)n(-c2ccccc2)n1C	100	105	102	+!	103	99
C=CCOc1cccc(C2C(C(=O)c3ccc(C)o3)=C(O)C(=O)N2c2nccs2)c1 (configuration not stated)	87	94	94	+	86	77
CS(=O)(=O)NCc1nnc(SCc2ccc(C(F)(F)F)cc2)o1	91	107	105	i	105	103
C=CCn1c(=N)n(CC(=O)c2cccc([N+](=O)[O-])c2)c2ccccc21	99	106	100	i	97	91
COc1cc(CC(=O)Nc2nc(C)cs2)cc(OC)c1OC	98	107	110	i	113	110
CCN(CC)S(=O)(=O)c1ccc(C(=O)N(c2ccc(C)cc2)C2C=CS(=O)(=O)C2)cc1 (configuration not stated)	62	160	41*[may fluoresce violet]	i	?	?
Cc1nn(Cc2noc(C(=O)NCCCn3ccnc3)n2)c(C)c1Br	102	109	104	.	109	110
Cn1cc(/C=C(\NC(=O)c2ccccc2)C(=O)NCCCn2ccnc2)c2ccccc21	.	.	.	i	.	.
Cc1cc(=O)[nH]c(SCc2csc(-c3ccccc3)n2)n1	94	298*[may fluoresce violet]	60	i	24	?
Cc1cc(=O)oc2cc(OCC(=O)OCC(=O)N(CCC#N)c3ccccc3)ccc12	102	98	104	.	105	105
CN(Cc1nccs1)C(=O)c1ccc(OC2CCN(Cc3ccccn3)CC2)cc1	103	102	101	i	101	93
Cc1ccc(C(=O)OCC(=O)Nc2ccccc2Sc2ccccc2)cc1C	121	176*	102	i	102	104
CCCCCN1CC(=O)N2C(C)c3[nH]c4ccccc4c3C[C@H]2C1=O (some centres not stated)	102	110	103	+	92	96
O=S1(=O)Nc2c(ccc3cccnc23)-c2ccccc21	240*	116	92	i	97	81
CCNC(=O)C1(C)CCCN(C(=O)c2ccccc2Br)C1 (configuration not stated)	.	.	.	i	.	.
CN(CC(=O)Nc1cc(Cl)ccc1-n1cncn1)Cc1ccccc1N1CCOCC1	.	.	.	i	.	.
O=C(CN(C1CCCCC1)C1CCCCC1)N1CCc2ccccc2C1	99	112	94	i	106	99
COc1ccc(-c2c(C(C)=O)c(C)nc3sc4c(=N)n(N)cnc4c23)cc1	106	112	107	i	113	110
COc1ccccc1N1CCN(S(=O)(=O)c2c(C)sc3ncn(CC(=O)NCCN(C)C)c(=O)c23)CC1	90	258*[may fluoresce violet]	50	i	?	?
Cn1c(/C(C#N)=C(\O)c2ccc(Cl)s2)nc2ccccc21	103	107	101	i	84	97
CCOC(=O)CSc1nc2cc(C)ccc2cc1C#N	110	359*[may fluoresce violet]	56	i	21	?
O=C(NN1CCCCC1)c1cccc2ccccc12	103	98	98	i	99	100
SMILES	LAP4-GFP MLPCN	MEP2 TOR yeast	RPL19A TOR yeast	Myeloid diff MLP	AGP1 TOR yeast	CIT2 TOR yeast
S=C(NCc1ccccc1)NCc1ccc2c(c1)OCO2	110	108	106	i	111	106
Cc1ccc2c(c1)C1(OCCO1)C(=O)N2	92	100	104	i	106	.
O=C(Cc1ccccc1[N+](=O)[O-])N1CCN(c2ccc(F)cc2)CC1	103	94	93	.	.	90
CCOc1cc(C(=O)Nc2nnc(S(=O)(=O)N3CCOCC3)s2)cc(OCC)c1OCC	65	210*[may fluoresce violet]	14*[may fluoresce violet]	i	?	?
CC(NC(=O)NC(=O)c1ccc(Cl)cc1Cl)C1CC1 (configuration not stated)	118	104	99	.	105	101
Cc1oc2c(c(=O)c1C)C(=O)CC(c1ccccc1)C2 (configuration not stated)	90	93	96	i	103	101
COc1ccc(CN2CCN(C(=O)CCC(=O)Nc3nnc(C4CCCCC4)s3)CC2)cc1F	108	98	92	+	107	97
O=[N+]([O-])c1ccccc1OCCCn1cnc2ccccc21	.	.	.	i	.	.
Cc1ccc(S(=O)(=O)N2CCOCC2)cc1NC(=O)COC(=O)C1=COCCO1	97	98	100	i	106	95
Cc1ccc(C(=O)c2nocc2C(=O)c2cccs2)cc1	155*	100	98	i	.	89
Cc1[nH]ncc1-c1ccccc1Cl	96	336*[may fluoresce violet]	48*[may fluoresce violet]	i	20	?
COC(=O)Nc1nc2ccc(-c3n[nH]c(=O)c4ccccc34)cc2[nH]1	85	95	101	+	94	98
Cc1ccc(/C=C2/NC(=O)N(Cc3ccccc3)C2=O)o1	172*	98	102	i	96	96
Cc1cccc(C(=O)N=c2c(C#N)cc3c(=O)n4cccc(C)c4nc3n2Cc2ccco2)c1	83	294*[may fluoresce violet]	17*[may fluoresce violet]	i	?	?
c1ccc2c(C[C@@H]3CNCCN3CC3CCCCC3)cccc2c1	122	86	92	+	79	88
CCn1c(-c2ccccc2)csc1=Nc1ccc(O)cc1	94	98	100	+	98	100
Cc1cccc(COCCN2CCN(S(=O)(=O)c3ccccc3)CCC2=O)c1	135	98	102	+	89	100
Cc1cccc(N=c2oc3cc(O)ccc3cc2C(N)=O)c1	102	124	40*	i	97	95
O=C(CN1CCN(c2ccc(F)cc2)CC1)c1ccc(O)cc1O	112	107	102	+	109	108
NS(=O)(=O)c1ccc(NC(=O)CN2C(=O)CCC2=O)cc1	86	812*[may fluoresce violet]	46*[may fluoresce violet]	i	25	?
O=C(Nc1ccccc1F)c1oc2ccccc2c1NC(=O)C1CC1	104	309*[may fluoresce violet]	43*[may fluoresce violet]	i	?	?
